target: Mitogen-activated protein kinase 1 (Homo sapiens) (UniProt P28482); conditions: at 0.1 µM
Sequence (P28482 whole entry): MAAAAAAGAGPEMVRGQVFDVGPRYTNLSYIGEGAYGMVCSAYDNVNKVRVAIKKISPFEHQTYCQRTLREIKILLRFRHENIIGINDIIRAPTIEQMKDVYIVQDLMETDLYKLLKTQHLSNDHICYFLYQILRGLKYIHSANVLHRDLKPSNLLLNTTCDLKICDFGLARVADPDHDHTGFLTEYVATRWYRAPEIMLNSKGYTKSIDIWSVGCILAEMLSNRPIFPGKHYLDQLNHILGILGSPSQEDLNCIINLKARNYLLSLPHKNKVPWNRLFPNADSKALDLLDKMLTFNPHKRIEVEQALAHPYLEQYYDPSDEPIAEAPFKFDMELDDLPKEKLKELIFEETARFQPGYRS

Structure (SMILES) | inhibition
NS(=O)(=O)c1ccc(-c2ccc3c(NC(=O)C4CC4)n[nH]c3c2)cc1 | 2.15%
CCn1c(-c2nonc2N)nc2c(C#CC(C)(C)O)ncc(OCC3CCNCC3)c21 | 5.25%
CCn1c(-c2nonc2N)nc2c(C#CCN)ncc(OCCCN)c21 | -2.43%
Nc1nonc1-c1nc2cnccc2n1C1CCCCC1 | -1.37%
COc1cccc(COc2cc(-n3cnc4ccccc43)sc2C(N)=O)c1 | 1.13%
NS(=O)(=O)c1ccc(N/C=C2\C(=O)Nc3ccc4ncsc4c32)cc1 | 8.37%
Fc1ccc(-c2ncn(C3CCNCC3)c2-c2ccnc(Oc3ccccc3)n2)cc1 | 2.78%
CCn1c(-c2nonc2N)nc2c(C#CC(C)(C)O)nc(O[C@@H](CN)c3ccccc3)cc21 | -1.73%
Cc1cc(-c2ccco2)cc(C)c1/C=C/c1cncc(-c2nn[nH]n2)c1 | 1.32%
CCn1c(-c2nonc2N)nc2c(C#CC(C)(C)O)ncc(OC[C@@H]3CCCN3)c21 | 1.59%
COc1cc(C=NNc2ncnc3c2cnn3Cc2ccccc2)ccc1O | 2.37%
NC(=O)c1sc(-n2cnc3cc(C(F)(F)F)ccc32)cc1OCc1ccccc1Br | 0.51%
COc1cccc(-n2ncc3c(N/N=C/c4ccncc4)ncnc32)c1 | 5.32%

target: Mitogen-activated protein kinase 1 (Homo sapiens) (UniProt P28482); conditions: at 1 µM

Structure (SMILES) | inhibition
NS(=O)(=O)c1ccc(-c2ccc3c(NC(=O)C4CC4)n[nH]c3c2)cc1 | 3%
CCn1c(-c2nonc2N)nc2c(C#CC(C)(C)O)ncc(OCC3CCNCC3)c21 | 4.1%
CCn1c(-c2nonc2N)nc2c(C#CCN)ncc(OCCCN)c21 | -4.85%
Nc1nonc1-c1nc2cnccc2n1C1CCCCC1 | 1.38%
COc1cccc(COc2cc(-n3cnc4ccccc43)sc2C(N)=O)c1 | 1.97%
NS(=O)(=O)c1ccc(N/C=C2\C(=O)Nc3ccc4ncsc4c32)cc1 | 31.1%
Fc1ccc(-c2ncn(C3CCNCC3)c2-c2ccnc(Oc3ccccc3)n2)cc1 | 6.09%
CCn1c(-c2nonc2N)nc2c(C#CC(C)(C)O)nc(O[C@@H](CN)c3ccccc3)cc21 | 5.15%
Cc1cc(-c2ccco2)cc(C)c1/C=C/c1cncc(-c2nn[nH]n2)c1 | 2.18%
CCn1c(-c2nonc2N)nc2c(C#CC(C)(C)O)ncc(OC[C@@H]3CCCN3)c21 | 1.3%
COc1cc(C=NNc2ncnc3c2cnn3Cc2ccccc2)ccc1O | -6.99%
NC(=O)c1sc(-n2cnc3cc(C(F)(F)F)ccc32)cc1OCc1ccccc1Br | 2.13%
COc1cccc(-n2ncc3c(N/N=C/c4ccncc4)ncnc32)c1 | 7.16%
